Compounds with a hit are over-represented: about 2.9% of the library has one in this group of screens.
ADAM17 inh = ADAM17 inhibitors, primary screen, biochemical, QFRET | Disintegrin and metalloproteinase domain-containing protein 17 (Homo sapiens), P78536 | recombinant ADAM17, EDANS/DABCYL FRET peptide cleavage | inhibition, % at 6.95 µM | actives 0.83% (n = 370,000) | AID 720648, 2013;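 active = inhibition above the mean of compounds lying between control limits plus 3 SD, set per campaign, cut at about 8.5% in these data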;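 note: 0% = DMSO-only wells as the low control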
ADAM10 inh = human ADAM10 inhibitors, primary screen, biochemical, QFRET, HTS. AID 720582, 2013. inhibition, % at 7 µM. Disintegrin and metalloproteinase domain-containing protein 10 (Homo sapiens), O14672. recombinant ADAM10, EDANS/DABCYL FRET peptide cleavage, 3 h. actives 0.62% (n = 370,000);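 active = inhibition above a per-campaign cutoff equal to the mean of compounds falling between control-based bounds plus 3 SD, cut at about 20% in these data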;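 note: 0% = DMSO wells while the 100% control is not disclosed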
PLC-beta3 inh = human PLC-beta3 inhibitors, primary screen, biochemical, fluorescence; 1-phosphatidylinositol 4,5-bisphosphate phosphodiesterase beta-3 (Homo sapiens), Q01970; actives 0.18% (n = 370,000); Purified PLC-beta3, fluorogenic substrate; inhibition, % at 12.2 µM; in the data active = inhibition above about 11%;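 note: 0% = median of compound wells on plate and 100% = full blocker control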
PLC-gamma1 inh = PLC-gamma1 enzyme inhibitors, primary screen, biochemical, fluorescence, purified enzyme; 1-phosphatidylinositol 4,5-bisphosphate phosphodiesterase gamma-1 (Homo sapiens), P19174; fluorogenic substrate; inhibition, % at 12.2 µM; actives 0.84% (n = 370,000); in the data active = inhibition above about 9.5%
proKLK7 act = proKLK7 zymogen activators, primary screen, biochemical, fluorescence intensity | Kallikrein-7 (Homo sapiens), P49862 | purified proKLK7, EDANS-DABCYL substrate fluorescence; 100% is mature enzyme control, 0% vehicle | activation, % at 7 µM | actives 0.9% (n = 370,000);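 active = activation above the mean of all tested compounds plus 3 SD, computed per campaign excluding outliers beyond control limits, cut at about 13% in these data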
Target sequence (P49862 whole entry, looked up): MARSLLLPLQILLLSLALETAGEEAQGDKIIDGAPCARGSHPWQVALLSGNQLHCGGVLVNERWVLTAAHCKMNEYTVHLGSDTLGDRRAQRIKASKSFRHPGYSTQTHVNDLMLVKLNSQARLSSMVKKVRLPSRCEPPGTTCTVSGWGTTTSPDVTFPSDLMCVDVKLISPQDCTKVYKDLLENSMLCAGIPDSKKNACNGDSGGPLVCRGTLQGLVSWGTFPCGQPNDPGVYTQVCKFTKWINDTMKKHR
ADAM10 confirm = human ADAM10 inhibitors, confirmation, biochemical, QFRET, triplicate. shares compounds with ADAM10 inh. ADAM10 QFRET peptide cleavage, EDANS fluorescence. inhibition, % at 6.95 µM. actives 1% (n = 2,100). AID 743208, 2013;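 active = inhibition above about 20% chosen separately for each screening run, limit read from the data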;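 note: 0% = DMSO wells and 100% = marimastat wells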
ADAM17 counter = ADAM17 inhibitors, counter-screen for ADAM10 exosite inhibitor project, biochemical, QFRET, high throughput. inhibition, % at 6.95 µM. ADAM17 QFRET peptide cleavage, EDANS fluorescence. AID 743214, 2013. shares compounds with ADAM10 inh. actives 0.5% (n = 2,100);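 active = mean triplicate inhibition above the solvent-only control wells' mean plus 3 SD, cut at about 12% in these data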;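 note: 0% = DMSO wells and 100% = marimastat wells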
ADAM10 counter = ADAM10 inhibitors, counter-screen for ADAM17 exosite inhibitor project, biochemical, FRET, human ADAM10; shares compounds with ADAM17 inh; recombinant ADAM10, EDANS/DABCYL FRET peptide cleavage, 3 h; inhibition, % at 6.95 µM; actives 47% (n = 2,900); AID 743256, 2014;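 active = mean inhibition over the triplicate runs exceeds the activity threshold set in the earlier primary screen, cut at about 20% in these data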;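 note: 0% = DMSO wells and 100% = marimastat wells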
ADAM17 confirm = ADAM17 inhibitors, hit retest, confirmation, biochemical, QFRET peptide cleavage. shares compounds with ADAM17 inh. recombinant ADAM17, EDANS/DABCYL QFRET peptide cleavage. inhibition, % at 6.95 µM. actives 65% (n = 2,900). AID 743257, 2014;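 active = mean inhibition across replicates above the hit cutoff set in the primary screen, cut at about 8.5% in these data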;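 note: 0% = DMSO wells and 100% = marimastat wells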
Numbers without * were called inactive.

CC(=O)N1CCC(C(=O)N2c3ccccc3N=C(c3ccc(C(F)(F)F)cc3)C2C(=O)NC2CCCC2)CC1 (stereo not given) was read as ADAM17 inh -20, ADAM10 inh -74, PLC-beta3 inh inactive, PLC-gamma1 inh -424 and proKLK7 act 1.
`Cc1cc(NC(=O)c2ccc3c(c2)OCO3)ccc1NC(=O)c1ccco1` gave ADAM17 inh -1, ADAM10 inh 1, PLC-beta3 inh 5, PLC-gamma1 inh -3 and proKLK7 act 0.
For COc1cc(C(=O)c2ccccc2)c(OC)cc1C(=O)Nc1ccc(O)cc1 the results were ADAM17 inh 15*, ADAM10 inh 30*, PLC-beta3 inh 8, PLC-gamma1 inh 6, proKLK7 act 0, ADAM10 confirm -1, ADAM17 counter 1, ADAM10 counter 0 and ADAM17 confirm 3.
`CC(C)c1ccc(NC(=O)c2cc(S(=O)(=O)NCC3COc4ccccc4O3)ccc2F)cc1` (stereo not given) gave ADAM17 inh 10.0*, ADAM10 inh 21*, PLC-beta3 inh 0, PLC-gamma1 inh -3, proKLK7 act 0, ADAM10 confirm 10, ADAM17 counter 4, ADAM10 counter 38* and ADAM17 confirm 26*.
For O=C(NC(NC(=S)Nc1cccc(Cl)c1)C(Cl)(Cl)Cl)OCc1ccccc1 (stereo not given) the results were ADAM17 inh 10*, ADAM10 inh 28*, PLC-beta3 inh 2, PLC-gamma1 inh 0, proKLK7 act 0, ADAM10 confirm 11, ADAM17 counter 4, ADAM10 counter 35* and ADAM17 confirm 20*.
CC(C)(C)S(=O)N1Cc2cc(C(=O)NCC(F)(F)F)nc(-c3cccc(-c4cccc(F)c4)c3)c2[C@@H]1CCO (stereo not given in full) was read as ADAM17 inh 15*, ADAM10 inh 27*, PLC-beta3 inh 4, PLC-gamma1 inh 6, proKLK7 act 0, ADAM10 confirm 0, ADAM17 counter 0, ADAM10 counter 11 and ADAM17 confirm 6.
CC12CCC(C(=O)Nc3ccccc3-n3cccc3)(CC1=O)C2(C)C (stereo not given) was read as ADAM17 inh -4, ADAM10 inh -12, PLC-beta3 inh 2, PLC-gamma1 inh -2 and proKLK7 act -1.
For COc1cc(NC(=O)c2ccno2)cc(C(=O)Nc2cccc(C(F)(F)F)c2)c1 the results were ADAM17 inh 12*, ADAM10 inh 28*, PLC-beta3 inh 4, PLC-gamma1 inh 3, proKLK7 act 0, ADAM10 confirm 0, ADAM17 counter 0, ADAM10 counter 25* and ADAM17 confirm 13*.
Screening O=C(/C=C/c1ccc([N+](=O)[O-])cc1)c1ccccc(=O)c1O returned ADAM17 inh 12*, ADAM10 inh 25*, PLC-beta3 inh 3, PLC-gamma1 inh 4, proKLK7 act 0, ADAM10 confirm 13, ADAM17 counter 4, ADAM10 counter 32* and ADAM17 confirm 33*.
For COC(=O)c1ccccc1NC(=O)Nc1ccc2c(c1)OCO2 the results were ADAM17 inh -2, ADAM10 inh -3, PLC-beta3 inh 2, PLC-gamma1 inh 1 and proKLK7 act 0.
CC(C)NC(=O)Nc1cccc2c1O[C@H](CN(C)C(=O)Nc1ccccc1)[C@@H](C)CN([C@H](C)CO)C2=O was read as ADAM17 inh -4, ADAM10 inh 1, PLC-beta3 inh 2, PLC-gamma1 inh -1 and proKLK7 act 0.
Screening COc1ccc(NC(=O)c2cc(-c3cc(F)ccc3OCC3CCCO3)n[nH]2)c(C)c1 (stereo not given) returned ADAM17 inh 1, ADAM10 inh -10, PLC-beta3 inh 1, PLC-gamma1 inh 1 and proKLK7 act 1.
For Cc1ccsc1/C=N/NC(=O)c1nnn(-c2nonc2N)c1C the results were ADAM17 inh 0, ADAM10 inh 4, PLC-beta3 inh -5, PLC-gamma1 inh 1 and proKLK7 act 0.
Cc1ccc(CNCC(O)(c2ccccc2)c2ccc(Cl)cc2)cc1 (stereo not given) was read as ADAM17 inh 0, ADAM10 inh 3, PLC-beta3 inh 5, PLC-gamma1 inh 2 and proKLK7 act 1.
For CCN(c1ccc(NS(=O)(=O)c2cc(Cl)ccc2Cl)cc1)C(C)C the results were ADAM17 inh 11*, ADAM10 inh 24*, PLC-beta3 inh -5, PLC-gamma1 inh -1, proKLK7 act 0, ADAM10 confirm 2, ADAM17 counter 1, ADAM10 counter 13 and ADAM17 confirm 10.0*.
For Cc1ccc(OCCC(=O)NNC(=O)c2ccc(Br)cc2)cc1 the results were ADAM17 inh -1, ADAM10 inh -5, PLC-beta3 inh -5, PLC-gamma1 inh 0 and proKLK7 act -1.
Screening CCCN(C(=O)CSc1nc2c(cnn2-c2ccccc2)c(=O)[nH]1)C1CCS(=O)(=O)C1 (stereo not given) returned ADAM17 inh -3, ADAM10 inh -9, PLC-beta3 inh 0, PLC-gamma1 inh -2 and proKLK7 act 0.
For c1ccc(CN2CCC3CC2c2c3cccc2N2CCOCC2)cc1 (stereo not given) the results were ADAM17 inh 0, ADAM10 inh 0, PLC-beta3 inh 4, PLC-gamma1 inh 2 and proKLK7 act 0.
